{"source": "PubChem BioAssay AID488890", "about": "(Southern Research Specialized Biocontainment Screening …, 2010)", "note": "About 1,300 (0.41%) of roughly 320,000 compounds were called active. Roughly 3% stayed inconclusive and do not appear here. How the calls were made is not given here. Only a sample is shown. Entries with a potency or affinity are not part of this list.", "data": [{"test": "growth inhibition of non-replicating M. tuberculosis (AID 488890);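 further: plate controls were DMSO cells for no effect and high antibiotic wells for full effect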", "details": "Mycobacterium tuberculosis non-replicating, at 25 µM, stronger effect = higher value", "units": {"inhibition": "%"}, "values": [{"smiles": "O=C(Nc1ccccc1)c1cccc2c(Br)cccc12", "inhibition": -8.76}, {"smiles": "CCc1ccc(/C(C)=N/NC(=O)c2ccccn2)cc1", "inhibition": 27}, {"smiles": "Cc1ccc(N=CC2=C(O)CC(c3ccccc3Cl)CC2=O)cc1", "note": "(stereo not drawn)", "inhibition": 2.23}, {"smiles": "O=C(Nc1ccc(Br)cc1F)c1sccc1-n1cccc1", "inhibition": 0.35}, {"smiles": "COc1ccccc1C(=O)Nc1c2c(nn1-c1ccc([N+](=O)[O-])cc1)CS(=O)(=O)C2", "inhibition": -26.7}, {"smiles": "CC(=O)Oc1ccc([C@@H]2COc3c(ccc4c3C=CC(C)(C)O4)C2)c(OC(C)=O)c1", "inhibition": -2.73}, {"smiles": "CC1=CC2=NC(=O)/C(=C/c3cccs3)C(=N)N2O1", "inhibition": -5.09}, {"smiles": "COc1cc(/C=C2\\C(=N)N3N=CSC3=NC2=O)cc(Br)c1OC(=O)c1ccco1", "inhibition": -3.1}, {"smiles": "CC(=O)Nc1ccc(OCCOc2ccc(/C=C3/C(=N)N4C=CSC4=NC3=O)cc2)cc1", "inhibition": 2.76}, {"smiles": "COc1cc(/C=C2/C(=N)N3OC(C)=CC3=NC2=O)ccc1OCCOc1ccc(C)cc1", "inhibition": -6.61}, {"smiles": "O=C1CN(C(=O)c2cccc(Br)c2)c2ccccc2N1", "inhibition": -8.78}, {"smiles": "Cc1nnc(NC(=O)CCC(=O)N2CCN(CCOc3cccc4ccccc34)CC2)s1", "inhibition": 16.7}, {"smiles": "CCCCOC(=O)Nc1cc(C(=O)OC)ccc1C(=O)OC", "inhibition": 18.2}, {"smiles": "N#Cc1ccc(OCC(=O)Nc2nc(-c3ccncc3)cs2)cc1", "inhibition": 10}, {"smiles": "Cc1c([N+](=O)[O-])c([N+](=O)[O-])nn1CC(=O)NCc1cccnc1", "inhibition": 6.05}, {"smiles": "Cn1c(=O)c2c(SCCN3CCOCC3)nc(C3CCCC3)nc2n(C)c1=O", "inhibition": 19.1}, {"smiles": "CCOc1ccc(C(=O)N/N=C/c2cc([N+](=O)[O-])cs2)cc1", "inhibition": 69.5}, {"smiles": "COc1cc(C(=O)N/N=C/c2ccsc2C)cc(OC)c1OC", "inhibition": 0.65}, {"smiles": "COc1ccc(CC(=O)OCc2cc(=O)n3cc(Br)ccc3n2)cc1OC", "inhibition": 13.9}, {"smiles": "CCOc1ccc(CC(=O)OCc2cc(=O)n3cc(Br)ccc3n2)cc1", "inhibition": 50.5}, {"smiles": "CCOC(=O)c1cccc(COC(=O)c2cccc(-c3nnc(-c4ccccc4)o3)c2)c1", "inhibition": 18.4}, {"smiles": "O=C(OCc1nnc(-c2ccccc2)o1)c1ccccc1", "inhibition": 73.8}, {"smiles": "O=C(OCc1nnc(-c2ccccc2)o1)c1cccnc1Cl", "inhibition": 6.83}, {"smiles": "Cc1onc(-c2ccccc2)c1C(=O)OCc1nnc(-c2ccc([N+](=O)[O-])cc2)o1", "inhibition": 48}, {"smiles": "CCOC(=O)Nc1nc2ccccc2s1", "inhibition": -2.43}, {"smiles": "CC(=O)OCc1nc2ccccc2s1", "inhibition": -0.84}, {"smiles": "O=C(OCc1nnc(-c2ccccc2)o1)c1ccc([N+](=O)[O-])o1", "inhibition": 64.9}, {"smiles": "CCOC(=O)c1ccc(Cn2c(-c3ccccc3)nnc2-c2ccccc2)o1", "inhibition": 11.2}, {"smiles": "Cc1cc(C(=O)CSc2nc3ccc(Cl)cc3[nH]2)c(C)n1Cc1ccco1", "inhibition": 13.9}, {"smiles": "COc1ccc(CN2C(=O)c3cccnc3C2Nc2ccc(C)cc2)cc1", "note": "(stereo not drawn)", "inhibition": 27}, {"smiles": "CN(CC(=O)NCc1ccccc1Cl)S(=O)(=O)c1ccc2c(c1)n(C)c(=O)c(=O)n2C", "inhibition": -4.13}, {"smiles": "CCOC(=O)CC(=O)COc1nc2cc3c(nc2o1)CCCC3", "inhibition": -11.4}, {"smiles": "NCCCC[C@H](NC(=O)C1CCNCC1)c1nnc(CN)o1", "inhibition": -30.9}, {"smiles": "CCC/C(=C1/c2ccccc2C(=O)N1c1ccccc1)c1cnc(OC)nc1", "inhibition": 24.1}, {"smiles": "COc1ccc(CN2CCN(c3ccccc3OC)CC2)cc1OC", "inhibition": -6.29}, {"smiles": "O=C(COC(=O)c1ccc(Br)o1)Nc1nc2ccccc2s1", "inhibition": 71.5}, {"smiles": "Nc1ccc(C(=O)OCc2nc3ccccc3s2)cc1", "inhibition": 68.4}, {"smiles": "COc1ccc(C2=NOC(C(=O)N(C)Cc3ccccc3)C2)cc1", "note": "(stereo not drawn)", "inhibition": 48.3}, {"smiles": "O=C(c1ccc(F)cc1)C(Cc1ccccc1)N1CCCCC1", "note": "(stereo not drawn)", "inhibition": 63.6}, {"smiles": "Cc1ccn2c(=O)cc(C)nc2c1", "inhibition": 4.9}, {"smiles": "Cc1cc(=O)n2ccsc2n1", "inhibition": 0.97}, {"smiles": "CCOc1ccc(N(CC(=O)N2CCN(c3ccc(F)cc3)CC2)S(=O)(=O)c2c(C)noc2C)cc1", "inhibition": 21.6}, {"smiles": "COC(=O)CSc1nnc(-c2ccccc2OC)o1", "inhibition": 77.4}, {"smiles": "Cn1nc([N+](=O)[O-])nc1Sc1nnc(-c2ccccc2)o1", "inhibition": 78}, {"smiles": "CCCOc1ccc(N2CC(C(=O)NC(C)C)CC2=O)cc1", "note": "(stereo not drawn)", "inhibition": -9.57}, {"smiles": "CCC(=Nc1ccc2c(c1)CCC2)c1c(O)n(C)c(=O)n(C)c1=O", "inhibition": 7.71}, {"smiles": "CCC(=Nc1cccc(C(F)(F)F)c1)c1c(O)n(C)c(=O)n(C)c1=O", "inhibition": -2.54}, {"smiles": "COc1cccc(OC)c1C(=O)OCC(=O)N1CC(C)CC(C)C1", "note": "(stereo not drawn)", "inhibition": -15.5}, {"smiles": "Cc1nc2ccccc2c(=O)n1/N=C/c1c(O)ccc2ccccc12", "inhibition": 40.6}, {"smiles": "Cc1nnc(C)n1/N=C/c1c(O)ccc2ccccc12", "inhibition": 3.2}, {"smiles": "Fc1cccc(Nc2cc(-n3cccn3)ncn2)c1", "inhibition": 21.4}, {"smiles": "CN(Cc1cccs1)S(=O)(=O)c1ccc(Cl)cc1F", "inhibition": 44.2}, {"smiles": "Cc1ccc(N=Cc2nc(-c3ccco3)oc2O)cc1", "inhibition": 73.2}, {"smiles": "Oc1oc(-c2ccco2)nc1C=Nc1ccccc1", "inhibition": 17}, {"smiles": "CC(C)(O)C#Cc1ccc(CN2CCN(C3CCCCC3)C(CCO)C2)s1", "note": "(stereo not drawn)", "inhibition": 11.2}, {"smiles": "CCN(CC)CCOC(=O)/C=C/c1ccccc1OC", "inhibition": -10.5}, {"smiles": "COc1ccc(NC(=O)Nc2ccccc2F)c(C)c1", "inhibition": 20.6}, {"smiles": "CCOc1cc(-c2sc(Nc3ccc(CC)cc3)n[n+]2-c2ccccc2)ccc1OC", "inhibition": 63.8}, {"smiles": "COc1ccc(C)cc1Nc1n[n+](-c2ccccc2)c(-c2ccc(SC)cc2)s1", "inhibition": 76.9}, {"smiles": "Oc1cc2c(cc1CN1CCN(c3ncccn3)CC1)OCO2", "inhibition": 8.73}, {"smiles": "C=CCNc1oc(-c2cccs2)nc1C#N", "inhibition": -2.7}, {"smiles": "N#Cc1nc(-c2cccs2)oc1NCc1ccccc1", "inhibition": 29.7}, {"smiles": "CC1CCCC(NS(=O)(=O)c2cc3c(cc2Cl)NC(=O)CO3)C1C", "note": "(stereo not drawn)", "inhibition": 31.5}, {"smiles": "Cc1ccc(C2(C)NC(=O)N(CC(=O)N(C)CC(=O)Nc3cccc4ccccc34)C2=O)cc1", "note": "(stereo not drawn)", "inhibition": 7.1}, {"smiles": "O=C1CN=C(c2ccccc2)c2cc(Cl)ccc2N1", "inhibition": 5.86}, {"smiles": "COc1ccc(C2=NCC(=S)Nc3ccc(Cl)cc32)cc1OC", "inhibition": -21}, {"smiles": "O=C(CN1C(=O)C(=O)N(CCC2=CCCCC2)C1=O)Nc1ccc(F)cc1F", "inhibition": 8.84}, {"smiles": "Cc1nc2ccccc2nc1OCC(=O)Nc1cc(C(F)(F)F)ccc1N1CCOCC1", "inhibition": 5.99}, {"smiles": "O=C1O/C(=C/c2ccccc2)c2ccccc21", "inhibition": -7.13}, {"smiles": "CN(C)/C=C1/OC(=O)C(C#N)=C1c1ccc(Cl)cc1", "inhibition": -0.58}, {"smiles": "COc1cc(/C=C/[N+](=O)[O-])ccc1OC(=O)c1cc2ccccc2oc1=O", "inhibition": 37.8}, {"smiles": "COc1ccc(N(CC(=O)Nc2ccccc2C)S(=O)(=O)c2c(C)[nH]c(=O)[nH]c2=O)cc1", "inhibition": 8.99}, {"smiles": "CC(C)NC(=O)Cn1c(SCC(=O)c2ccc(F)cc2)nc2ccccc21", "inhibition": 7.83}, {"smiles": "Cc1cc(C2=NNC(=NC3CC3)SC2)c(C)n1-c1c(C)n(C)n(-c2ccccc2)c1=O", "inhibition": 4.63}, {"smiles": "CN=C1NN=C(c2cc(C)n(-c3ccc(Cl)cc3)c2C)CS1", "inhibition": 14.6}, {"smiles": "CCc1ccc(NS(=O)(=O)c2cc3c4c(c2)CCN4C(=O)CC3)cc1", "inhibition": 1.05}, {"smiles": "Cc1oc(-c2cccc(Cl)c2)nc1CN1CCCC(C(=O)NCc2ccco2)C1", "note": "(stereo not drawn)", "inhibition": 22.8}, {"smiles": "Nc1c(C(=O)OCC(=O)NCc2ccccc2)[nH]c(=O)[nH]c1=O", "inhibition": -9.15}, {"smiles": "Cc1[nH]c(=O)[nH]c(=O)c1/C=C/C(=O)O", "inhibition": -4.51}, {"smiles": "CCCCn1c(N)c(N(CC(C)C)C(=O)c2ccc(-c3ccc(Cl)cc3)o2)c(=O)[nH]c1=O", "inhibition": 74.7}, {"smiles": "CNS(=O)(=O)c1ccc(-c2ccc(C=C3C(=O)NC(=O)NC3=O)o2)cc1", "inhibition": -1.77}, {"smiles": "NS(=O)(=O)c1ccc(-c2ccc(C=C3C(=O)NC(=O)NC3=O)o2)cc1", "inhibition": 2.79}, {"smiles": "CCCc1nc(SCc2ccc(Cl)cc2Cl)n[nH]1", "inhibition": 2.74}, {"smiles": "Nc1nc(SCc2ccc(Cl)cc2Cl)n[nH]1", "inhibition": 1.74}, {"smiles": "Cc1cccc2nc(CNC(=O)C3CCC(=O)N(Cc4ccccc4F)C3)cn12", "note": "(stereo not drawn)", "inhibition": -13.7}, {"smiles": "CC(C)n1c(SCC(=O)Nc2ccc(F)cc2)nnc1C1CC1", "inhibition": -1.85}, {"smiles": "Cc1nn(C(=O)CCC(=O)NCc2ccc(OC(C)C)cc2)c2ccccc12", "inhibition": -4.46}, {"smiles": "CN(C#N)c1nccc(-c2cccs2)n1", "inhibition": 19}, {"smiles": "COc1ccc(CCNC(=O)c2ccc(Cl)cc2)cc1", "inhibition": 74.1}, {"smiles": "COc1ccc(C(=O)NNC(=O)Nc2ccc(Cl)cc2)cc1", "inhibition": -7.99}, {"smiles": "COc1ccc(N/C=C/C(=O)c2ccc(Cl)cc2)cc1", "inhibition": 45.2}, {"smiles": "Cc1ccc(C(=O)/C=C\\NCc2ccccc2)cc1", "inhibition": 37.6}, {"smiles": "Cc1ccc(N/C=C/C(=O)c2ccc(C)cc2)cc1", "inhibition": 19.2}, {"smiles": "COc1ccc(C(=O)NCC(=O)NCC(=O)OCc2ccc(Cl)cc2)cc1", "inhibition": -0.72}, {"smiles": "COC(=O)c1sc2nc(N3CCCCC3)c3c(c2c1N)CCCC3", "inhibition": 1.1}, {"smiles": "COC(=O)C1=C(C)OC(N)=C(C#N)C1c1ccc(OC)c(CSc2ccccn2)c1", "note": "(stereo not drawn)", "inhibition": 10.8}, {"smiles": "Cc1ccn2c(=O)nc(SCC(=O)N3CCCC3)nc2c1", "inhibition": 8.52}, {"smiles": "O=C(CN1CCCCC1)N/N=C/c1ccc(Cl)cc1Cl", "inhibition": -4.16}, {"smiles": "O=C1CCC(=O)N1CNc1cccnc1", "inhibition": 3.84}, {"smiles": "COc1ccc(NCN2C(=O)CCC2=O)cc1", "inhibition": 61}, {"smiles": "COc1ccccc1-c1cn(C(C)(C)C)nc1C", "inhibition": -1.55}, {"smiles": "O=C(N/N=C/c1cc(Br)c(O)c(Br)c1)c1cccc(C(F)(F)F)c1", "inhibition": 21}, {"smiles": "O=C(N/N=C/c1cccc(C(F)(F)F)c1)c1ccc(O)cc1", "inhibition": 16.8}, {"smiles": "C[C@H](CO)N1C[C@H](C)[C@@H](CN(C)S(=O)(=O)c2cn(C)cn2)Oc2ccc(NC(=O)NC3CCCCC3)cc2C1=O", "inhibition": -8.37}, {"smiles": "Cc1ccc(S(=O)(=O)N2CCOCC2)cc1C(=O)N1CCN(c2ccc(C(F)(F)F)cn2)CC1", "inhibition": 7.63}, {"smiles": "CCCOc1cc(C)c(S(=O)(=O)NCc2cccs2)cc1C", "inhibition": 6.87}, {"smiles": "CNc1cc(C)nc(-n2nc(C)cc2C)n1", "inhibition": 77.6}, {"smiles": "COc1ccc(Nc2cc(C)nc(N3CCOCC3)n2)cc1", "inhibition": 11.6}, {"smiles": "Cc1cc(NCCO)nc(-n2nc(C)cc2C)n1", "inhibition": 39.2}, {"smiles": "CCOc1ccc(Nc2cc(C)nc(N3CCOCC3)n2)cc1", "inhibition": 4.96}, {"smiles": "COC1(c2cc(-c3ccccc3)nc(N)n2)CCCCC1", "inhibition": 39.4}, {"smiles": "CC1CN(C(C)C(=O)NC(c2ccccc2)c2ccccc2)CC(C)O1", "note": "(stereo not drawn)", "inhibition": -1.17}, {"smiles": "Cc1cc(NC(=O)CSc2nnnn2-c2ccc(C)c(C)c2)no1", "inhibition": -1.12}]}]}
